Source: the supplement of paper PMC10849652
The full data set covers some 7,900 targets. This sample favours those with a hit. About 0.6% of all pairs of compound and target were hits. Unmarked numbers belong to inactive results.

Key:
Test in all cases: log2 fold change, soluble protein after heating vs DMSO (PISA); higher = thermal stabilisation; K562 cells, 10 uM, 30 min; active = over 0.2 and 3.5 SD of the protein, either way, in both replicates (recomputed)
erlotinib = compound: C#Cc1cccc(Nc2ncnc3cc(OCCOC)c(OCCOC)cc23)c1 [erlotinib]
Outline: (§1)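 Quantification of soluble protein used TMTpro 16plex LC-MS/MS, with channel sums equalised. Samples were the supernatant after 21,000xg for 90 min of pooled aliquots from K562 cells (2×10^6 cells/mL) treated with 10 μM compound for 30 min, heated for 3 min over 48°C-58°C, and extracted in PBS with 0.5% NP-40 at 4°C. Values, from duplicates, describe thermal stability against control samples on a log2 fold-change scale.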

[1] = compound: C/C(=N\NC(=O)C1=CC(=CC=C1)S(=O)(=O)N2CCOCC2)/C3=C(C=CC(=C3)Cl)O
Outline: as §1

[2] = compound: C1=CC(=C(C=C1Cl)C2=NC3=NC=CN=C3C(=N2)NC4=CC=NC=C4)F
Outline: as §1

[3] = compound: C1=CC(=CC=C1C2=NC3=C(N2)C=C(C=C3)C(=O)N)OC4=CC=C(C=C4)Cl
Outline: as §1

[4] = compound: C1=CC2=C(C=CC(=C2)/C=C\3/C(=O)NC(=NCC4=CC=CS4)S3)N=C1
Outline: as §1

[5] = compound: C1=CC2=NC=CN=C2C=C1/C=C/3\C(=O)NC(=O)S3
Outline: as §1

[6] = compound: C1=CC=C(C=C1)C2=NC(=C(N2)C3=CC=NC=C3)C4=CC(=C(C=C4)Cl)O
Outline: as §1

[7] = compound: C1=CC=C2C(=C1)C3=NNC4=CC=CC(=C43)C2=O
Outline: as §1

[8] = compound: C1CCN(C1)C(=O)NC2=CC=CC(=C2)NC3=NC=C(C(=N3)NCCC4=CN=CN4)Br
Outline: as §1

[9] = compound: C1CN(CCC1(CC2=CC=C(C=C2)Cl)N)C3=NC=NC4=C3C=CN4
Outline: as §1

IRAK-1-4 Inhibitor I = compound: C1COCCN1CCN2C3=CC=CC=C3N=C2NC(=O)C4=CC(=CC=C4)[N+](=O)[O-] [IRAK-1-4 Inhibitor I]
Outline: as §1

ibrutinib = compound: C=CC(=O)N1CCC[C@@H](n2nc(-c3ccc(Oc4ccccc4)cc3)c3c(N)ncnc32)C1 [ibrutinib]
Outline: as §1

[10] = compound: CC(=O)c1cnc2ccc(-c3cc(Cl)c(O)c(Cl)c3)nc2c1N[C@H]1CC[C@H](CN(C)C)CC1
Outline: as §1

ralimetinib = compound: CC(C)(C)Cn1c(N)nc2ccc(-c3[nH]c(C(C)(C)C)nc3-c3ccc(F)cc3)nc21 [ralimetinib]
Outline: as §1

[11] = compound: CC(C)(O)CC(=O)NCCn1ccc2ncnc(Nc3ccc(Oc4cccc(C(F)(F)F)c4)c(Cl)c3)c21
Outline: as §1

[12] = compound: CC(C)C1=C2N=C(C=C(N2N=C1)NCC3=CC=CC=C3)NCCCCCCN
Outline: as §1

[13] = compound: CC(C)C[C@@H](C=O)NC(=O)[C@H](CC(C)C)NC(=O)[C@H](CC(C)C)NC(=O)OCc1ccccc1
Outline: as §1

pinometostat = compound: CC(C)N(C[C@H]1O[C@@H](n2cnc3c(N)ncnc32)[C@H](O)[C@@H]1O)[C@H]1C[C@@H](CCc2nc3cc(C(C)(C)C)ccc3[nH]2)C1 [pinometostat]
Outline: as §1

[14] = compound: CC1=C(C(CC(=O)N1)C2=CC=C(C=C2)C(F)(F)F)C(=O)NC3=C(C=C4C(=C3)C=NN4)F
Outline: as §1

[15] = compound: CC1=C(C2=C(C=C1)C(=O)C3=CC=CC=C3N2CCCN)C
Outline: as §1

Sequence of UniProt P56211 (P56211 whole entry, looked up): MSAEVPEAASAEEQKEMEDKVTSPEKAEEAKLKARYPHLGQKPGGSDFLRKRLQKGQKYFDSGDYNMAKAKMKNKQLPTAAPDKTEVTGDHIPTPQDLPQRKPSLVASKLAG
Sequence of UniProt Q13444 (Q13444 whole entry, looked up): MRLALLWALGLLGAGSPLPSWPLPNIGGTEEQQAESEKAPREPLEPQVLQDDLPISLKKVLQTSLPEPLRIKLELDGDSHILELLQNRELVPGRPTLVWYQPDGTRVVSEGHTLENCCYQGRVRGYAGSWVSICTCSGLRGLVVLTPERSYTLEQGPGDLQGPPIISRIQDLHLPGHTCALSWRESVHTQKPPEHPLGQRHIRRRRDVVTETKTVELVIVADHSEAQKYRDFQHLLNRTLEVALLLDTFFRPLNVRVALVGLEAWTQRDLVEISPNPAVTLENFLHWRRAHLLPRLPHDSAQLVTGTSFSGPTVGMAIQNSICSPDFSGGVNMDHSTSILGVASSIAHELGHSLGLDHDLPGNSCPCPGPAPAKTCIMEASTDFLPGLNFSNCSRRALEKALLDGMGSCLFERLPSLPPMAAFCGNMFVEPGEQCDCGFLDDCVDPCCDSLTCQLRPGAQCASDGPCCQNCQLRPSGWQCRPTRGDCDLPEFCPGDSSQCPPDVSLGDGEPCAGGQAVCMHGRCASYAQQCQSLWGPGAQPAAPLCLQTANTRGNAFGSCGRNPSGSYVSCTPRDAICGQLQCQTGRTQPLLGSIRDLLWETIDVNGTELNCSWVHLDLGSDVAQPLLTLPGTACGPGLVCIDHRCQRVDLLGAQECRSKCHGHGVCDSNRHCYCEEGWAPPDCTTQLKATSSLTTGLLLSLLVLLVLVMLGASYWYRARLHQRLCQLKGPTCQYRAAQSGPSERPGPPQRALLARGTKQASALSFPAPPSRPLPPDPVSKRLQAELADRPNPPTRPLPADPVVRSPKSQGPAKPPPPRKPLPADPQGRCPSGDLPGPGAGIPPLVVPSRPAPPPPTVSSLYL
Sequence of UniProt Q9Y6D6 (Q9Y6D6 whole entry, looked up): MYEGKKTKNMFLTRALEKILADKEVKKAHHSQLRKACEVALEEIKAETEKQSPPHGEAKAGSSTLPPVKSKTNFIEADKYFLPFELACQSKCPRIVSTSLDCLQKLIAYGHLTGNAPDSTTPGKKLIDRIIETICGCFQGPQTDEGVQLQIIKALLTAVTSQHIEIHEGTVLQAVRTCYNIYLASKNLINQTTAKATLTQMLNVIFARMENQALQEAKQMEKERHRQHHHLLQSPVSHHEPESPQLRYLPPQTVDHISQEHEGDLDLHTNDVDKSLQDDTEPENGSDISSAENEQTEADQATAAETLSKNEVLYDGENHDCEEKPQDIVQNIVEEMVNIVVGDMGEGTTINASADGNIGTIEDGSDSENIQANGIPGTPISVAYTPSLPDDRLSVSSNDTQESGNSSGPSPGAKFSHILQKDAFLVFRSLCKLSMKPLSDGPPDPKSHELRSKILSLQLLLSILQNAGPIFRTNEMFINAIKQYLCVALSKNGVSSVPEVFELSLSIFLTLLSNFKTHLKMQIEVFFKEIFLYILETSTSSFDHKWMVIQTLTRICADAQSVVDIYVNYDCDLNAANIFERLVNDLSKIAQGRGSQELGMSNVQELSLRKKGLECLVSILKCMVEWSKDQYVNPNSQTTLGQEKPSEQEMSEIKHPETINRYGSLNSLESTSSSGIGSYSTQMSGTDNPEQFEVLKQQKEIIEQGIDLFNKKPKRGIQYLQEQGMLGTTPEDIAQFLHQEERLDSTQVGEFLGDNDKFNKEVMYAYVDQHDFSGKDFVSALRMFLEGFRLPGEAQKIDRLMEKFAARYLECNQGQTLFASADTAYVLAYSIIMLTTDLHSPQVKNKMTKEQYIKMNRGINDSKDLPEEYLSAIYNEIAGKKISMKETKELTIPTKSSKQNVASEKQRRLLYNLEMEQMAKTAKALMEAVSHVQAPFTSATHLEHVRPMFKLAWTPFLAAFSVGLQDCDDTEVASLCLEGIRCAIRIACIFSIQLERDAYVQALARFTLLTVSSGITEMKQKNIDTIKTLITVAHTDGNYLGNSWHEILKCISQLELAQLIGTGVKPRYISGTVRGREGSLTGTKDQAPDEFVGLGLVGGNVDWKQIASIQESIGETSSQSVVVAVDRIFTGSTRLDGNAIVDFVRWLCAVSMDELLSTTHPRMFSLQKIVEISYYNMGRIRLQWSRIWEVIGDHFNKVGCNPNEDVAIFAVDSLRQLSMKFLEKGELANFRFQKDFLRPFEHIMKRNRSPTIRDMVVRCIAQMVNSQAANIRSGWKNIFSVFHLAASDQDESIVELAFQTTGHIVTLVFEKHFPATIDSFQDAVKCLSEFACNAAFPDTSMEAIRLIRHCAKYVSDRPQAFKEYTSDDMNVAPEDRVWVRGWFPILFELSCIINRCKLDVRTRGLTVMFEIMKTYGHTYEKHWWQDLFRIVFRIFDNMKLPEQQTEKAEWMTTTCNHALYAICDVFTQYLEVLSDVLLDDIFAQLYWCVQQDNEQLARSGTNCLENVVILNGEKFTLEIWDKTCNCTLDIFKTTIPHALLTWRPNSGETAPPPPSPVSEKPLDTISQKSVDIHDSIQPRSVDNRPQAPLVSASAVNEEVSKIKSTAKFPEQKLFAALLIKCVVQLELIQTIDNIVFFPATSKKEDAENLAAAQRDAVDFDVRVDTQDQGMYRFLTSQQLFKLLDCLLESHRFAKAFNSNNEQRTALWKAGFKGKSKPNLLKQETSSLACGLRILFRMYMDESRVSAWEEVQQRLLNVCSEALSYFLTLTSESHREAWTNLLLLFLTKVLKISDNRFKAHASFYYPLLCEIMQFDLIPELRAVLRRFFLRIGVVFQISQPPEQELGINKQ
Sequence of UniProt Q8N6S5 (Q8N6S5 whole entry, looked up): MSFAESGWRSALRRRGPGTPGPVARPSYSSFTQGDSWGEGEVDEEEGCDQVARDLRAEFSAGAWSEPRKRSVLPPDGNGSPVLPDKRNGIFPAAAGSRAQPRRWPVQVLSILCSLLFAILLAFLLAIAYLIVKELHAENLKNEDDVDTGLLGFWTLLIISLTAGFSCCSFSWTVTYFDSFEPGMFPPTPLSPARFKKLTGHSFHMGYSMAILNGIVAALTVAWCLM
Sequence of UniProt Q5T9A4 (Q5T9A4 whole entry, looked up): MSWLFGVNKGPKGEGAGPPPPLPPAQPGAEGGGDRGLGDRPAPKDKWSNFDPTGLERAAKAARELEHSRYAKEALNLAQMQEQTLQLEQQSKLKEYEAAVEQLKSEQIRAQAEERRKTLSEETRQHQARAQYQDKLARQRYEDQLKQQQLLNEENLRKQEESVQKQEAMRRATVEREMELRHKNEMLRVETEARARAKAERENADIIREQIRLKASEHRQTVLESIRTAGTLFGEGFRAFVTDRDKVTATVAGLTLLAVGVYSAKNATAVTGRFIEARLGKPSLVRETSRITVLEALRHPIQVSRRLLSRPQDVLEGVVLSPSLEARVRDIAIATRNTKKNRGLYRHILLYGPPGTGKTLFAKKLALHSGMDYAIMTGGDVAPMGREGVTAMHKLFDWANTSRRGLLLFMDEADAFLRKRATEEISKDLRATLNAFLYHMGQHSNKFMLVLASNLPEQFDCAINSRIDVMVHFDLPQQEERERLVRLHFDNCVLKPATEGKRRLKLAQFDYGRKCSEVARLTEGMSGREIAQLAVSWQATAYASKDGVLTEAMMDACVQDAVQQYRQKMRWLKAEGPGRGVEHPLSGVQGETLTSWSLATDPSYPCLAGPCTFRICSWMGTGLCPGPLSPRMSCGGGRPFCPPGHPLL
Sequence of UniProt Q6P6C2 (Q6P6C2 whole entry, looked up): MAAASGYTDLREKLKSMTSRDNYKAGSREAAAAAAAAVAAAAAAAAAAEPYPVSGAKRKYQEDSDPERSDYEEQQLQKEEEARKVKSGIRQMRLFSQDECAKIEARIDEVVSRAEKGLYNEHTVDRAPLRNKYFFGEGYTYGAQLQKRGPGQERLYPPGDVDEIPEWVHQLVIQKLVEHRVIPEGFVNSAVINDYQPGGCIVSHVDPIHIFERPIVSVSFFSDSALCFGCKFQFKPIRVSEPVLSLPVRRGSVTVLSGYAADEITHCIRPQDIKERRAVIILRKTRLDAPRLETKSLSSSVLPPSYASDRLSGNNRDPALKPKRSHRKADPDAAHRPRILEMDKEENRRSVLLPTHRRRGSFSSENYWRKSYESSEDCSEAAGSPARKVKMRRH
Sequence of UniProt Q8WUW1 (Q8WUW1 whole entry, looked up): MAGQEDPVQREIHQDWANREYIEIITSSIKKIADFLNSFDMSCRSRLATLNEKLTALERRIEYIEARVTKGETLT
Sequence of UniProt Q9P287 (Q9P287 whole entry, looked up): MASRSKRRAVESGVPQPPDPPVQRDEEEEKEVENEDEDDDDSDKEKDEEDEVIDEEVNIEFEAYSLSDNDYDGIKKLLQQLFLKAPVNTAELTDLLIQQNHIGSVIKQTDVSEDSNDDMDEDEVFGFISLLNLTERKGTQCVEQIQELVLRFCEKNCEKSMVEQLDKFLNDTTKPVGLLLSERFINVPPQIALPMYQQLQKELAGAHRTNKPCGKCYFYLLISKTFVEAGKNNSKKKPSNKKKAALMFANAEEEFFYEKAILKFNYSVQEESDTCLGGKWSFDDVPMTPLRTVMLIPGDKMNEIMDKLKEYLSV
Sequence of UniProt P49189 (P49189 whole entry, looked up): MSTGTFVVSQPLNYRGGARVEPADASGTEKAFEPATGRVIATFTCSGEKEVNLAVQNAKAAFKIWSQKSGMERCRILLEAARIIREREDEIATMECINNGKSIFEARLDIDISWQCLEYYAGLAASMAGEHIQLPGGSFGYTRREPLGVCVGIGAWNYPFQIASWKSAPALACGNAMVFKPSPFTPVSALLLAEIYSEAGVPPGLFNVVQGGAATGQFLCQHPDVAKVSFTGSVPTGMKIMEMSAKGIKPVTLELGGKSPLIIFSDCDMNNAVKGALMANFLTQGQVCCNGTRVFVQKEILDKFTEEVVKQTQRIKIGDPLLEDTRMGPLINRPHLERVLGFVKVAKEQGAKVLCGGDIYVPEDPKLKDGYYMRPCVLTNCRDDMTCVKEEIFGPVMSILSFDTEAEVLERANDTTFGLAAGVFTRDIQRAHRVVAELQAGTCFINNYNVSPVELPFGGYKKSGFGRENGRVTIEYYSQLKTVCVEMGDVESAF

Row | Target | log2 fold change (erlotinib) | log2 fold change [1] | log2 fold change [2] | log2 fold change [3] | log2 fold change [4] | log2 fold change [5] | log2 fold change [6] | log2 fold change [7] | log2 fold change [8] | log2 fold change [9] | log2 fold change (IRAK-1-4 Inhibitor I) | log2 fold change (ibrutinib) | log2 fold change [10] | log2 fold change (ralimetinib) | log2 fold change [11] | log2 fold change [12] | log2 fold change [13] | log2 fold change (pinometostat) | log2 fold change [14] | log2 fold change [15]
1 | ACSL3 (UniProt O95573) | -0.005 | 0.055 | 0.092 | 0.351 (active) | 0.078 | 0.031 | 0.06 | 0.069 | -0.005 | 0.039 | 0 | -0.001 | -0.035 | -0.009 | -0.086 | -0.025 | -0.009 | -0.004 | 0.023 | 0.035
2 | ADAM15 (UniProt Q13444) | 0.314 | 0.154 | 0.03 | -0.223 | 0.035 | 0.068 | 0.043 | 0.08 | -0.042 | 0.013 | -0.026 | 0.045 | -0.199 | 0.024 | 0.008 | 0.14 | 0.053 | 0.046 | 0.027 | 0.033
3 | ACAD9 (UniProt Q9H845) | -0.002 | 0.025 | 0.054 | 0.015 | 0.035 | 0.032 | 0.026 | -0.002 | -0.002 | 0.029 | 0.01 | 0.005 | -0.041 | -0.034 | 0.007 | 0.002 | -0.036 | -0.028 | -0.012 | 0.028
4 | AFDN isoform 5 (UniProt P55196) | -0.005 | 0.101 | 0.021 | 0.01 | -0.02 | 0 | 0.012 | -0.005 | -0.049 | 0.038 | -0.018 | -0.012 | -0.19 | -0.002 | -0.125 | -0.082 | 0.01 | 0.004 | 0.007 | 0.049
5 | ARL6IP6 (UniProt Q8N6S5) | 0.064 | 0.116 | -0.102 | 0.034 | -0.006 | 0.001 | 0.201 | -0.087 | 0.01 | -0.036 | 0.12 | 0.056 | 0.168 | 0.413 (active) | 0 | -0.049 | -0.199 | 0.069 | -0.014 | 0.02
6 | ALKBH5 (UniProt Q6P6C2) | 0.176 | -0.637 (active) | -0.126 | 0.139 | 0.056 | -0.067 | 0.015 | -0.032 | -0.087 | 0.113 | 0.015 | 0.05 | 0.053 | 0.049 | 0.025 | 0.198 | -0.016 | -0.013 | 0.029 | 0.086
7 | BCCIP (UniProt Q9P287) | -0.024 | 0.045 | 0.019 | -0.027 | -0.029 | 0.015 | 0.013 | 0.035 | -0.036 | 0.114 | -0.025 | -0.063 | -0.06 | -0.005 | 0.002 | 0.035 | 0.015 | 0.073 | -0.041 | 0.255 (active)
8 | ABCB6 (UniProt Q9NP58) | 0.017 | 0.045 | 0.029 | 0.037 | -0.003 | 0.069 | 0.087 | -0.056 | -0.057 | 0.023 | -0.018 | 0.003 | 0.021 | 0.051 | -0.073 | -0.489 (active) | -0.007 | 0.037 | -0.058 | 0.065
9 | ATAD3B (UniProt Q5T9A4) | -0.027 | -0.018 | -0.128 | -0.006 | -0.005 | -0.002 | -0.06 | 0.066 | 0.01 | -0.091 | -0.05 | 0.045 | -0.01 | 0.122 | -0.011 | -0.472 (active) | 0.066 | 0.276 | 0.077 | 0.024
10 | ARPP19 (UniProt P56211) | -0.01 | 0.003 | 0.076 | -0.032 | -0.061 | 0.041 | 0.026 | 0.014 | -0.024 | -0.018 | 0.052 | -0.009 | 0 | 0.048 | -0.051 | 0.048 | -0.071 | -0.157 | 0.069 | -0.074
11 | ATL2 (UniProt Q8NHH9) | -0.004 | 0 | 0.081 | 0.004 | 0.049 | 0.012 | 0.049 | 0.014 | 0.077 | 0 | 0.011 | 0.006 | -0.058 | -0.116 | -0.087 | 0.054 | -0.001 | 0.035 | -0.016 | 0.169
12 | AAR2 (UniProt Q9Y312) | 0.075 | 0.089 | -0.113 | 0.057 | 0.103 | 0.049 | -0.003 | -0.137 | -0.008 | 0.043 | 0.039 | 0.02 | 0.021 | -0.002 | -0.062 | -0.012 | 0.104 | 0.024 | -0.074 | -0.035
13 | ARFGEF1 (UniProt Q9Y6D6) | 0.016 | 0.025 | 0.03 | -0.03 | 0.016 | 0.015 | 0.101 | 0.051 | -0.013 | 0.043 | 0.016 | -0.061 | 0.036 | 0.132 | -0.018 | 0.051 | -0.019 | 0.001 | -0.065 | 0.07
14 | ALDH9A1 isoform 3 (UniProt P49189) | -0.025 | 0.016 | 0.043 | 0.027 | -0.004 | 0.003 | 0.037 | -0.007 | -0.018 | 0.051 | 0.059 | 0.025 | 0.003 | -0.047 | -0.004 | 0.019 | -0.022 | -0.013 | 0.028 | -0.003
15 | BRK1 isoform 2 (UniProt Q8WUW1) | -0.115 | 0.003 | 0.279 | 0.04 | 0.027 | 0.072 | 0.051 | -0.02 | -0.08 | -0.037 | -0.026 | -0.004 | -0.045 | -0.037 | -0.018 | 0.058 | -0.053 | -0.157 | 0.064 | 0.145
16 | AKR1C2 (UniProt P52895) | 0.07 | 0.014 | -0.101 | -0.092 | 0.001 | 0.085 | 0.292 | -0.038 | 0.044 | -0.028 | -0.218 | 0.006 | -0.043 | -0.015 | 0.099 | -0.16 | -0.043 | 0.049 | 0.008 | -0.063
